Shown are actives, neighbours in structure and some others; about 7.5% of the full set was active somewhere.
ELG1 genotoxic: qHTS screen for small molecules that induce genotoxicity in human embryonic kidney (HEK293T) cells expressing luciferase-tagged ELG1; Potency, µM (highest dose often 46 µM), without a hit: at the highest dose activity change, positive = activation, actives largely listed as activators; actives 1.3% (n = 330,000); HEK293T ELG1-luciferase reporter, luminescence, 16 h; also: % of control where 0% means no effect; nearly all actives have a fitted effect of over 60% in size
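Cells (2,000/well) expressing the ELG1-luciferase fusion are dosed by pin tool and kept 16 hr at 37 °C, 5% CO2. Signal comes from ONE-Glo luciferase reagent after 30 min at room temperature.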
NPC1 promoter act: qHTS Assay for NPC1 Promoter Activators. AID 485313, 2010. actives 2.4% (n = 320,000). Potency, µM (titrated, usually from 9.22 µM), inactives show top-dose activation, usual class: activators. Huh7 NPC1 promoter luciferase reporter, 24 h; also: % of control where 0% means no effect; nearly all actives have a fitted effect of over 60% in size
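Luminescence from an NPC1 promoter-driven luciferase reporter in stably transfected Huh7 cells was measured after 24 h compound treatment at 37 °C, followed by 10 min ambient incubation with luciferase detection reagent.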
Rab9 prom act: qHTS Assay for Rab9 Promoter Activators; Potency, µM (titrated, usually from 9.22 µM), for the others: at the highest dose activation, negative = inhibition, most hits filed as activators; Huh7 Rab9 promoter-luciferase reporter, luminescence, 24 h; actives 2.8% (n = 320,000); also: % of control where 0% means no effect; nearly all actives have a fitted effect of over 60% in size
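Stable Rab9-luc Huh7, 1500 cells/well, 2 h settle; cmpd in DMSO, 24 h, 37 °C/5% CO2; luciferase reagent 10 min RT; luminescence.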
SMN2 splice up: qHTS Assay for Enhancers of SMN2 Splice Variant Expression; HEK293 SMN2-luciferase splicing reporter, luminescence, 30-36 h; Potency, µM (series often up to 46.1 µM), for the others: at the highest dose activity change, positive = activation, actives largely listed as activators; actives 2.8% (n = 210,000); also: % of control where 0% means no effect; nearly all actives have a fitted effect of over 55% in size
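HEK293 cells carry an SMN2 […]–luciferase reporter in which exon 7 inclusion puts luciferase in frame. Cells were plated 10-12 h before compound addition, then incubated 30-36 h at 37C. ONE-Glo luminescence was read; sodium butyrate at 4.5 mM final served as control.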
FLuc counter: qHTS profiling assay for firefly luciferase inhibitor/activator using purifed enzyme and Km concentrations of substrates (counterscreen for miR-21 project). Potency, µM (top dose mostly 57.5 µM), for the others: top-dose activity change, negative = inhibition, actives largely listed as inhibitors. Luciferin 4-monooxygenase (Photinus pyralis), P08659. actives 6.9% (n = 360,000). purified FLuc, Km substrates, luminescence inhibition;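 also: plate controls were vehicle for no effect and reference inhibitor for full effect; nearly all actives have a fitted effect of over 55% in size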
Target sequence (P08659 whole entry, looked up): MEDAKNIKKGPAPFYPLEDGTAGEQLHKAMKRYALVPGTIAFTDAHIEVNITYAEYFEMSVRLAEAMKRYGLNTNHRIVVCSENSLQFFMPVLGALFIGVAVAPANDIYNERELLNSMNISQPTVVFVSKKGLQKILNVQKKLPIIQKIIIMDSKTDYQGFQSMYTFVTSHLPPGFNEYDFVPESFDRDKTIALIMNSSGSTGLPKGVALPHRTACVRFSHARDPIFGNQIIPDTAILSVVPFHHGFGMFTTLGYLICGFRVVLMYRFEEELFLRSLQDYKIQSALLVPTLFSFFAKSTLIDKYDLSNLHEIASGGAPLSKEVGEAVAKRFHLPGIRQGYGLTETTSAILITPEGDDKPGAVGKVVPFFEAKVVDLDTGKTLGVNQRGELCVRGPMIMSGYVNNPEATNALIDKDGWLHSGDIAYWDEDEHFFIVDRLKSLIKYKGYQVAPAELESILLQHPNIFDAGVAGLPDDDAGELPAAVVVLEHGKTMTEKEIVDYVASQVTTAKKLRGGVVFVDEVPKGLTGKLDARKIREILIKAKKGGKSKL
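Biochemical qHTS of compounds, final roughly 60 µM downward over six points, against 10 nM purified firefly luciferase using Km concentrations of substrates (10 uM D-luciferin, 10 uM ATP) in Tris acetate pH 7.5 buffer; luminescence output.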
KinaseGlo FLuc: Counterscreen for Luciferase (Kinase-Glo TM) Inhibition | actives 0.28% (n = 200,000) | Kinase-Glo luciferase, ATP luminescence, 8 min | Luciferin 4-monooxygenase (Photuris pensylvanica), Q27757 | Potency, µM (top dose mostly 38.3 µM), for the others: at the highest dose activity change, negative = inhibition, actives largely listed as inhibitors; also: % is scaled to controls: 0 for no effect and ±100 for the full control effect; nearly all actives have a fitted effect of over 60% in size
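Substrate mix (final 50 mM imidazole pH 7.2, 50 mM KCl, 7 mM MgCl2, 10 uM ATP, 0.01% Tween 20, 0.05% BSA) plus pin-tool compound, then Kinase-Glo detection mix; 8 min ambient, luminescence read.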
The depositor's hits bear a star; ? = inconclusive; . = no result given; [ ] = remark or other dose. Calls follow the shape of the dose curve; as a rule, active = well fitted curve in the direction sought with a large enough effect; inconclusive = small, poorly fitted or top-dose-only effect, or another doubt; inactive = no such curve, though single readings can be large; an effect the other way counts as inactive or inconclusive. Potency is read from the fitted curve at half-maximal effect.

SMILES	ELG1 genotoxic	NPC1 promoter act	Rab9 prom act	SMN2 splice up	FLuc counter	KinaseGlo FLuc
CNC(C)C#Cc1ccc2sc3cccc(OC)c3c(=O)c2c1 (stereo unspecified)	5%	6%	18%	.	?	.
CCN(CC)c1ccc(C(=S)NC2CCCCC2)cc1	?	11%	15%	?	15µM*	-2%
Cc1cc(C)cc(NC(=O)CCc2nc3sc4c(c3c(=O)[nH]2)CCCC4)c1	0.73µM*	-10%	-26%	.	5%	.
CCCOc1ccc(C(=O)Nc2cccc(NC(=O)c3cccc(Cl)c3)c2)cc1	.	.	.	29%	12µM*	.
CC(C)(C)c1ccc(OCC(=O)N/N=C/c2ccc(N3CCOCC3)cc2)cc1	0%	0%	-9%	-2%	5.4µM*	12%
Cc1ccc(/C=C2/NC(=O)N(Cc3ccccc3)C2=O)o1	-1%	0%	2%	10%	-17%	-3%
Cc1ccc(C)c(NC(=O)c2nnn(Cc3ccc(F)cc3Cl)c2N)c1	.	.	.	-36%	7%	.
O=c1cc(-c2ccsc2)oc2cc(-c3ccc4c(c3)OCO4)ccc12	1%	.	.	.	.	.
Cc1[nH]n(C(N)=S)c(=O)c1N=Nc1cc(C(F)(F)F)ccc1Cl	-13%	0%	-10%[1.84 µM]	.	-16%	.
C/C(=N\Nc1ccc([N+](=O)[O-])cc1)c1ccco1	?	?	3.5µM*	.	7.6µM*	-11%
Cc1cc(/C=N/NC(=O)c2ccncc2)c(C)n1-c1ccccc1	?	23%	?	?	1.9µM*	-1%
COC(=O)CC1C(=O)NCCN1C(=O)CSc1nnc(Nc2ccc(OC)cc2)s1 (stereo unspecified)	6%	6%	2%	.	21µM*	?
O=C(CCC(=O)c1cccs1)NC(c1ccccc1)c1ccccc1	1%	-1%	-2%	-9%	0%	-1%
Cc1onc(-c2c(Cl)cccc2Cl)c1C(=O)N[C@H]1C(=O)N2[C@H]1SC(C)(C)[C@H]2C(=O)O	.	.	.	-3%[20.6 µM]	.	-3%[17.1 µM]
CCCCNc1nc2ccccc2c2nc(-c3ccccc3)nn12	.	.	.	-9%	3%	.
CC(=O)Nc1ccc(NC(=O)CSc2nnc(-c3ccc4c(c3)OCO4)o2)cc1	8%	.	.	.	.	.
Cc1nc(-c2ccccn2)sc1C(=O)Nc1ccc(F)cc1F	?	10%	4µM*	8%	-16%	-3%
O=C(O)c1cc(C2CC2)nc2ccccc12	2%	-2%	0%	-2%	2%	-6%
S=C(Nc1ccc(Br)cc1)Nc1ccc2c(c1)OCCO2	?	?	?	.	12µM*	.
O=C(Nc1sc2c(c1C(=O)O)CCCC2)c1ccc(F)cc1	4%	28%	?	.	15µM*	.
Cc1nc(N2CCCC2)c2c(C(=O)N3CCN(c4cc(Cl)ccc4C)CC3)c(C)oc2n1	.	.	.	.	-10%	.
CCOc1ccc(CNS(=O)(=O)c2ccc3c(c2)CCCN3C(C)=O)cc1OC	.	.	.	.	-4%	.
Oc1ccccc1C=NCCN=Cc1ccccc1O	0%	0%	1%	.	-7%	.
Cn1nnnc1Sc1ncnc2scc(-c3ccc([N+](=O)[O-])cc3)c12	-8%	-11%	-26%	.	0%	.
CC(=O)COc1ccc2c(c1C)O/C(=C\c1ccco1)C2=O	?	?	?	.	5.4µM*	.
SMILES	ELG1 genotoxic	NPC1 promoter act	Rab9 prom act	SMN2 splice up	FLuc counter	KinaseGlo FLuc
CCOc1cccc(C(=O)N/N=C/c2ccoc2)c1	?	-4%	1%	.	13µM*	.
NS(=O)(=O)c1ccc(CCNC(=O)Cn2c(=O)c3cccn3c3ccc(F)cc32)cc1	.	.	.	.	3%	.
Nc1ccc(O)cc1C(=O)OCC(=O)C12CC3CC(CC(C3)C1)C2	-1%	0%	-6%	-23%	15µM*	1%
O=C(Nc1cccc([N+](=O)[O-])c1)c1ccc2c(c1)OCCO2	?	3.5µM*	?	18µM*	7.6µM*	-4%
COc1ccccc1N1CCN(/N=C/C(Cl)=C/c2ccccc2)CC1	10%	2.5µM*	3.2µM*	.	5.4µM*	.
Oc1c(CN2CCN(c3ccccn3)CC2)cc(Cl)c2cccnc12	7.3µM*	-16%	-33%	-67%	0%	-1%
CN(C)S(=O)(=O)c1ccc(C(=O)NCc2ccccc2)cc1	5%	-2%	0%	0%	2%	4%
Cc1cc(/C=N/NC(=O)c2cccs2)c(C)n1-c1cnccn1	7.3µM*	2µM*	3.5µM*	.	4.8µM*	.
CCn1c(/C=C/c2ccccc2)nc2ccccc2c1=O	-7%	-1%	0%	.	-17%	2%
O=C(Oc1ccccc1C(=O)Nc1ccccc1)c1ccccc1Br	?	-4%	19%	23%	17µM*	2%
O=C(CSC(=S)N1CCCCC1)c1ccccc1	0.65µM*	0.5µM*	0.32µM*	0.56µM*	1.2µM*	-29%
Cc1c(Cl)cccc1NC(=O)c1cc(-c2ccc3c(c2)OCO3)on1	.	.	.	-3%	-1%	.
COc1ccc(Nc2nnc(SCC3CCCO3)s2)cc1 (stereo unspecified)	13%	28%	?	28%	19µM*	1%
O=C(CSc1nc(O)c(Cc2ccccc2)c(=O)[nH]1)Nc1nnc(SCc2ccccc2)s1	2%	-5%	11%	.	11µM*	.
O=C(Nc1cccnc1)C1COc2ccccc2O1 (stereo unspecified)	1%	0%	-3%	-5%	-3%	-7%
COc1cc(Br)c(/C=C/c2ccc3cccc(O)c3n2)cc1OC	?	17%	-3%[1.84 µM]	.	?	.
CCN(CC(=O)Nc1ccc2c(c1)OCCO2)C(=O)/C=C/c1cccc(Br)c1	?	14%	17%	.	15µM*	.
O=C(N/N=C/c1ccc(O)c(O)c1)N/N=C/c1ccc(O)c(O)c1	7%	0%	-14%	.	5.4µM*	.
COCCCN(C(=O)c1ccccc1)c1nc(-c2ccc(OC)cc2)cs1	-5%	2%	5%	.	-8%	.
Cc1cc(C)c2c(N)c(C(=O)NC3CCCC3)sc2n1	10%	7%	24%	11%	?	-2%
COC(=O)c1sc2nc3c(cc2c1N)COC(C)(C)C3	8.2µM*	2.8µM*	3.5µM*	9%	11µM*	-6%
CCCc1nnc(NC(=O)c2c(O)c3c([nH]c2=O)CCCC3)s1	3%	28%	?	11%	2%	14%
COc1ccc2c(C)c(CCC(=O)NCc3ccccc3OC)c(=O)oc2c1	.	.	.	1%	6%	.

High-throughput results deposited in PubChem BioAssay by National Center for Advancing Translational Sciences (NCATS).
